HT1080 IDH1KD tx – HT-1080 IDH1 knockdown cell toxicity (counter line); Potency, µM (series often up to 46.1 µM), for the others: top-dose activity, negative = toxicity, hits mostly cytotoxic; HT-1080 IDH1 knockdown viability, ATP luminescence, 48 h; actives 2% (n = 360,000);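 also: 0% = DMSO wells and -100% = cell-free medium wells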
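Knockdown cells (IDH1KD HT-1080) received compounds 2 h after plating at 750 cells/well and were kept 48 h at 37 °C in 5% FBS RPMI. A CellTiter-Glo luminescence read gave % activity for curve fitting.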
SW480 rerep – induces DNA re-replication in SW480 colon adenocarcinoma cells. actives 1.8% (n = 340,000). AID 624297. Potency, µM (doses to about 46.1 µM), for inactives: at the top dose re-replication activation, usual class: activators. SW480 DNA re-replication, Hoechst DNA content imaging, 48 h; also: % of control where 0% means no effect; nearly all actives have a fitted effect of over 55% in size
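Per well, 250 cells were exposed to pinned compound for 48 hr. Nuclear DNA was visualised with Hoechst (40 min, 37 C) and total object intensity recorded by fluorescence scanning.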
KB-3-1 cytotox – KB-3-1 parental cell cytotoxicity; actives 1.4% (n = 400,000); Potency, µM (highest dose often 46.1 µM), hits mostly cytotoxic; KB-3-1 viability, CellTiter-Glo ATP luminescence, 72 h; AID 1347075; also: % is scaled to controls: 0 for no effect and ±100 for the full control effect; nearly all actives have a fitted effect of over 60% in size
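Multi-concentration cytotoxicity screen in KB-3-1 cells grown in DMEM lacking phenol red with 10% FBS. After 72 h at 37 °C with compound, ATP-dependent luminescence was recorded.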
HT1080NT lethal – kills 2HG-producing HT-1080-NT fibrosarcoma cells. HT-1080-NT fibrosarcoma viability, CellTiter-Glo ATP luminescence, 48 h. Potency, µM (highest dose often 46.1 µM), inactives show at the top dose activity, negative = less viability, most hits filed as cytotoxic. actives 1.6% (n = 360,000);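 also: NT is the 2HG producing partner of a matched IDH1 knockdown line; 0% = DMSO-treated cells and -100% = media-only wells without cells; nearly all actives have a fitted effect of over 55% in size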
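Compounds were tested in concentration-response format on HT-1080-NT cells for 48 hours at 37 degrees C. Cell viability came from CellTiter-Glo luminescence; curves were classified by r2, response magnitude and activity.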
MCF10A rerep – inducers of DNA re-replication in MCF 10A breast cells; MCF 10A DNA re-replication, Hoechst nuclear intensity, 48 h; Potency, µM (highest dose often 46.1 µM), without a hit: top-dose activity, positive = re-replication, most hits filed as activators; AID 624296; actives 2.9% (n = 350,000); also: % of control where 0% means no effect; nearly all actives have a fitted effect of over 50% in size
KB-V1 MDR tox – kills drug-selected multidrug resistant KB-V1 cells. KB-V1 MDR cells viability, CellTiter-Glo, 72 h. Potency, µM (top dose mostly 46.1 µM), actives largely listed as cytotoxic. actives 3.4% (n = 400,000); also: % is scaled to controls: 0 for no effect and ±100 for the full control effect; nearly all actives have a fitted effect of over 60% in size
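In this primary screen, KB-V1 cells overexpressing P-gp are incubated with library compounds (lowest to highest concentration) for 72 h at 37 degrees C before a luminescent ATP viability read.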
The depositor's hits bear a star; i = inactive; ? = inconclusive; / = no result given; [ ] = dose if it differs, or a comment. Hits are enriched below; roughly 7.9% of the tested compounds scored in any of these assays. Calls follow the shape of the dose curve; as a rule, active = well fitted curve in the direction sought with a large enough effect; inconclusive = small, poorly fitted or top-dose-only effect, or another doubt; inactive = no such curve, though single readings can be large; an effect the other way counts as inactive or inconclusive. Potency is read from the fitted curve at half-maximal effect.

SMILES | HT1080 IDH1KD tx | SW480 rerep | KB-3-1 cytotox | HT1080NT lethal | MCF10A rerep | KB-V1 MDR tox
CCC(Oc1ccccc1)C(=O)N1CCN(Cc2cc(=O)n3nc(-c4cccc(C)c4)sc3n2)CC1 (configuration not stated) | / | / | ? | / | / | i
N#C/C(=C\c1c(N2CCCCC2)nc2ccccn2c1=O)C(=O)NCc1ccco1 | 1.5% | 6.6% | ? | -1.4% | -33.2% | 2.91µM*
O=C(NCc1ccc2c(c1)OCO2)C1CC(c2ccccc2O)=NO1 (configuration not stated) | 0.0% | -2.5% | i | -4.8% | ? | i
COc1ccc(NC(=O)CSCc2cc(=O)c3cc(Cl)ccc3[nH]2)cc1 | / | / | i | / | / | i
CCOC(=O)c1c(NC(=O)Cc2cccs2)sc(C)c1C | -25.0% | -5.1% | i | ? | 3.66µM* | ?
CN(C)c1ccc(CC(=O)N2CCCC(c3cc(C(=O)Nc4ccc(F)c(Cl)c4)no3)C2)cc1 (configuration not stated) | ? | / | ? | -25.5% | / | 20.6µM*
Cc1ccc(CSc2nnc(SCC(=O)N/N=C/c3c(C)nn(-c4ccccc4)c3C)s2)cc1 | -8.0% | 4.1% | i | -8.3% | -1.5% | i
COc1cc(S(=O)(=O)n2c(C)nc3ccccc32)ccc1F | ? | ? | ? | ? | 28.5% | i
Nc1nc(N)c2c(OCc3ccc(C(F)(F)F)cc3)cccc2n1 | / | / | ? | / | / | i
CCOc1ccc(-c2cn(-c3ccc(C)cc3)c(SCC(=O)Nc3ccc(C)cc3)n2)cc1 | / | / | i | / | / | i
Cc1[nH]c2ccccc2c(=O)c1C(=O)/C=C/c1ccccc1 | ? | ? | ? | -3.9% | 11.6µM* | 14.6µM*
CCOC(=O)N1CCN(c2c(-c3ccccc3)c3cc(Cl)ccc3[nH]c2=O)CC1 | 2.3% | -3.7% | ? | 16.5% | -3.1% | 9.2µM*
CC(=O)c1cccc(NC(=O)COC(=O)c2ccc(S(C)(=O)=O)c([N+](=O)[O-])c2)c1 | ? | ? | i | ? | 2.59µM* | i
CC(C)(C)C(=O)Nc1ccc(S(=O)(=O)NC2=NCCCCC2)cc1 | 2.9% | -4.7% | i | -4.9%[9.24 µM] | 3.7% | ?
CC(=O)c1cccc(NC(=S)NC(=O)c2ccc(Cl)cc2)c1 | 10.9% | -2.8% | i | 4.4% | -0.5% | ?
O=C(CN1CCN(S(=O)(=O)N2CCCCC2)CC1)Nc1ccc(Cl)c(Cl)c1 | ? | -6.3% | ? | -20.9% | ? | 13µM*
CN1C(=O)C2(Oc3ccccc3C3CC(c4ccccc4)=NN32)c2ccccc21 (configuration not stated) | -16.9% | ? | i | -27.7% | 19.8% | 18.4µM*
COc1ccc(CCNC(=O)CCc2c(C)nc3cc(-c4ccccc4)nn3c2C)cc1OC | / | / | i | / | / | i
Cc1ccc([N+](=O)[O-])cc1NC(=O)CN(C(=O)c1ccc(Cl)cc1)C1CCCCC1 | ? | 15.6% | ? | -14.1% | 9.8% | 23.1µM*
COc1ccccc1N1CCN(c2ccc(-c3ccccc3)nn2)CC1 | ? | 4.11µM* | 2.06µM* | 2.59µM* | 2.59µM* | 2.06µM*
Cc1cccc(NC(=O)c2cc([N+](=O)[O-])ccc2NC2CCCCC2)c1 | -1.8% | 65.1% | i | -10.7% | -3.9% | 13µM*
O=C(NCc1cccs1)C1CC(c2ccc(Cl)c(Cl)c2)=NO1 (configuration not stated) | -24.7% | -3.6% | i | -27.6% | 2.31µM* | i
CC(C)NC(=O)c1cc(C2CCCCN2S(=O)(=O)c2ccc(F)cc2F)on1 (configuration not stated) | 1.5% | / | i | 16.5% | / | i
Cc1ccc([N+](=O)[O-])cc1NC(=O)CNC1CCCCC1 | -2.6% | -6.7% | i | 4.3% | -12.1% | i
CC(C)(C)NC(=S)N/N=C\c1ccc(-c2ccc([N+](=O)[O-])cc2)o1 | 4.0% | 20.6µM* | ? | 12.5% | 16.4µM* | i
CCn1c(=O)n(-c2ccc(C)c(F)c2)c(=O)c2sc3ccccc3c21 | / | / | i | / | / | i
CC(C)[C@H](NC(=O)OC(C)(C)C)c1cc(C(=O)NC2CC2)c(N)s1 | 0.1% | / | i | -2.4% | / | ?

High-throughput results (PubChem)
